# Reference: PubChem BioAssay (NCI)
# Compounds without any hit were thinned out: in the full panel of roughly 83,000, 20% have a hit.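 Note: values are percent growth. 100 is the growth of untreated cells, values between 100 and 0 indicate rising inhibition; between -100 and 0 indicates cell death.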 A number with no mark means an inactive call. The source made the active and inactive calls. The calls were made as follows: active = growth percent below 10; inactive = the rest.
# Key:
# Test in all cases: NCI-60 one-dose screen, 48 h (100 = growth as untreated, 0 = no growth, -100 = all killed)
# NCI-H226 lung = settings: 10 µM
# NCI-H322M lung = settings: 10 µM
# HOP-62 NSCLC = settings: 10 µM
# NCI-H460 lung = settings: 10 µM
# NCI-H522 lung = settings: 10 µM
# A549/ATCC NSCLC = settings: 10 µM
# COLO 205 colon = settings: 10 µM
# DU-145 prostate = settings: 10 µM
# SF-268 CNS = settings: 10 µM
# SF-295 CNS = settings: 10 µM
# SF-539 CNS = settings: 10 µM
# UACC-257 melanoma = settings: 10 µM
# HT29 colon = settings: 10 µM
# SNB-75 CNS = settings: 10 µM
# U251 CNS = settings: 10 µM
# PC-3 prostate = settings: 10 µM
# SK-MEL-5 melanoma = settings: 10 µM
# UACC-62 melanoma = settings: 10 µM
# SK-MEL-2 melanoma = settings: 10 µM
# HL-60(TB) leukemia = settings: 10 µM unless noted
SMILES,growth (NCI-H226 lung),growth (NCI-H322M lung),growth (HOP-62 NSCLC),growth (NCI-H460 lung),growth (NCI-H522 lung),growth (A549/ATCC NSCLC),growth (COLO 205 colon),growth (DU-145 prostate),growth (SF-268 CNS),growth (SF-295 CNS),growth (SF-539 CNS),growth (UACC-257 melanoma),growth (HT29 colon),growth (SNB-75 CNS),growth (U251 CNS),growth (PC-3 prostate),growth (SK-MEL-5 melanoma),growth (UACC-62 melanoma),growth (SK-MEL-2 melanoma),growth (HL-60(TB) leukemia)
COc1cc2cc(C(=O)N3C[C@@H](CCl)c4c3cc(OC(=O)N3CCN(C(=O)CCC(=O)N5CCN(C)CC5)[C@@H]5CSSC[C@@H]53)c3ccccc43)[nH]c2c(OC)c1OC,-11.6% (active),-7.14% (active),-55.3% (active),-67.7% (active),-82.7% (active),-59.7% (active),-65.6% (active),-4.3% (active),-28.4% (active),-88.5% (active),-91.8% (active),-71.7% (active),-84.3% (active),-90.1% (active),-71.2% (active),-10.5% (active),-100% (active),-64% (active),-83.3% (active),-37.6% (active)
COP(=O)(CC(F)(F)C(F)(F)F)OC,-55.6% (active),109%,99.7%,95.9%,-71.5% (active),87.4%,-59.3% (active),9.69% (active),88.4%,100%,4.99% (active),-36.5% (active),-35.5% (active),87.5%,81.7%,69.5%,80.8%,65.3%,25.2%,8.78% (active)
CC[C@]12C=CCN3CC[C@@]4(c5ccc(OC)cc5N(C)[C@H]4[C@@](O)(C(=O)OC)[C@@H]1OC(=O)CCCC[P+](c1ccc(C)cc1)(c1ccc(C)cc1)c1ccc(C)cc1)[C@@H]32,-78.6% (active),-97.6% (active),-84% (active),-86.6% (active),-82.7% (active),-92.2% (active),-64.1% (active),-84.5% (active),-61.1% (active),-91.8% (active),-98.7% (active),-95% (active),-81.8% (active),-87.6% (active),-93.6% (active),-73.2% (active),-98.5% (active),-97.4% (active),-87.3% (active),-42.2% (active)
CC12OOC(C)(OO1)C2CCC(=O)NCCCNc1ccnc2cc(Cl)ccc12 (stereo not given),94%,97.1%,95.1%,88.6%,-77.8% (active),87.8%,-62.6% (active),-74.4% (active),101%,102%,52.9%,96.2%,35%,103%,101%,84.1%,86.4%,87.2%,100%,96.6%
COC(=O)CCn1c(-c2ccc(-n3cc(-c4ccc(O[C@H]5O[C@@H]6OC7(C)CC[C@H]8[C@H](C)CC[C@@H]([C@H]5C)[C@@]68OO7)cc4)nn3)cc2)nc2ccccc21,32.8%,46.7%,32%,11.4%,-22.8% (active),30.9%,-26.6% (active),34%,31.8%,21.1%,20.9%,27.9%,22.5%,48.5%,32.5%,25.7%,1.38% (active),10.8%,-6.2% (active),-3.65% (active)
COc1ccc(/C=C/C(=O)c2nc3ccccc3n2Cc2ccc(Br)cc2)cc1,69.7%,73.9%,92.8%,57.8%,76.4%,74.6%,91.4%,61.9%,68%,81.9%,78.3%,72.3%,64.9%,66.1%,50.2%,57.4%,83.3%,65%,88.8%,41.2%
CC1=C(COCCOC(=O)c2ccc(S(=O)(=O)F)cc2)C2=C(C)C3(CC3)[C@@](C)(O)C(=O)C2=C1,-39.9% (active),-25.8% (active),-27.5% (active),2.07% (active),-72.2% (active),4.56% (active),-73% (active),-3.95% (active),12.9%,-11.8% (active),-76.2% (active),-31.6% (active),-28.5% (active),-15.9% (active),4.59% (active),8.96% (active),-92.1% (active),-88.5% (active),-99.4% (active),-22.9% (active)
CC12CCC3(CCC(=O)NCCCNc4ccnc5cc(Cl)ccc45)[C@@](C)(OO[C@]3(C)O1)O2,0.706% (active),27.5%,-6.39% (active),7.06% (active),-50.4% (active),25.3%,36.7%,38.2%,5.01% (active),-1.94% (active),-65.6% (active),51.1%,10.7%,-4.41% (active),-28.8% (active),28.3%,14.2%,11.1%,23.3%,14.9%
C[C@H]1[C@H](OC(=O)CCC(=O)Nc2cnccn2)O[C@@H]2OC3(C)CC[C@H]4[C@H](C)CC[C@@H]1[C@@]24OO3,74.8%,77.4%,53.6%,29.6%,-13.6% (active),62.6%,11.9%,77.7%,56.3%,41.7%,33.2%,56.1%,27.3%,72.6%,42.6%,36.6%,26.9%,26.3%,31.2%,0.224% (active)
C[C@H]1[C@H](OC(=O)CCC(=O)N(CCCc2cn(-c3ccc(CN4CCOCC4)cc3)nn2)CCNc2ccnc3cc(Cl)ccc23)O[C@@H]2OC3(C)CC[C@H]4[C@H](C)CC[C@@H]1[C@@]24OO3,54.1%,20.9%,56.4%,7.93% (active),-22.3% (active),36%,-30.1% (active),49.7%,50.1%,-2.37% (active),-73% (active),-69.8% (active),-12.5% (active),38.7%,13.3%,29.2%,-90% (active),16.6%,44.2%,-47% (active)
C[C@H]1[C@H](OC(=O)CCC(=O)N(CCCc2cn(-c3ccc(C#N)cc3)nn2)CCNc2ccnc3cc(Cl)ccc23)O[C@@H]2OC3(C)CC[C@H]4[C@H](C)CC[C@@H]1[C@@]24OO3,60.3%,82.9%,66.4%,58.2%,7.88% (active),51.5%,14.5%,69.3%,54.9%,53.8%,44.5%,58.3%,18.6%,72.1%,51.9%,33.9%,22.9%,43.3%,31.4%,-29.9% (active)
CC[C@]12C=CCN3CC[C@@]4(c5ccc(OC)cc5N(C)[C@H]4[C@@](O)(C(=O)OC)[C@@H]1OC(=O)CCC[P+](c1ccc(C)cc1)(c1ccc(C)cc1)c1ccc(C)cc1)[C@@H]32,-77.4% (active),-98.4% (active),-81.6% (active),-85.2% (active),-86.3% (active),-90.3% (active),-50.2% (active),-78.5% (active),-46.3% (active),-89.1% (active),-96.6% (active),-92.7% (active),-80.7% (active),-61.2% (active),-91.2% (active),-83.3% (active),-99.4% (active),-96.8% (active),-85.4% (active),-47.5% (active)
CCOP(=O)(CC(F)(F)C(F)(F)F)OCC,-23.5% (active),100%,90.9%,91.6%,-77.3% (active),76.2%,-68% (active),14.9%,80.4%,97.7%,-48.6% (active),-31.4% (active),-44.6% (active),79.4%,73.7%,63.8%,78.9%,44.7%,29.5%,17.2%
CC(C)C[C@H](NC(=O)CNC(=O)C[C@H]1O[C@@H]2OC3(C)CC[C@H]4[C@H](C)CC[C@@H]([C@H]1C)[C@@]24OO3)B(O)O,-22.4% (active),51.6%,-17% (active),13.6%,-73.8% (active),32.7%,17.8%,42.3%,17.4%,-63.6% (active),-93.3% (active),-56.9% (active),-56% (active),-15.7% (active),13.7%,4.1% (active),-90.2% (active),-86.6% (active),-57.3% (active),0.92% (active)
